# Screening data deposited in PubChem BioAssay by Broad Institute.
# rRNA inh HTS: inhibits bacterial ribosomal RNA function over humanized ribosomes; AID 720706; GFP signal change (wild-type ribosome), % (test concentration not listed); E. coli WT GFP vs humanized-ribosome RFP mutants, fluorescence, 24 h; hits give low values; DMSO median 0, no signal -100; actives 1.6% (n = 350,000);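 active = significant combined selectivity score with lowered wild-type GFP, culture density cut under 30%, mutant RFP and density less affected; inactive = any of these conditions unmet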
# CaV13 ICDI inh: Disruptors of the CACNA1D IQ motif to Ca2+-dependent inactivation inhibitor domain association, primary screening, Förster resonance energy transfer in intact living … | inhibition, % at 12.3 µM | HEK cells, CFP/YFP FRET ICDI-IQ, plate reader, 10 min; percent FRET-ratio fall versus neutral wells | actives 0.098% (n = 340,000) | AID 743397;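 active = mean replicate inhibition of at least 30% and at least 1% of replicates passing that level; inconclusive = only one of the two criteria is met; inactive = neither criterion is met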;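 note: 0% = median of the neutral control wells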
# ERAP1 inh: blocks human ERAP1 aminopeptidase activity; inhibition, % at 10.7 µM; Q9NZ08; recombinant ERAP1, Leu-AMC fluorescence, 60 min; AID 652197; actives 0.15% (n = 340,000);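 active = mean replicate inhibition of at least 30%, or all replicates individually reaching that 30% level; inactive = mean below 30% and not every replicate reaching it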;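 note: 0% = neutral control wells and 100% = L-leucinethiol positive control wells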
# Target sequence (Q9NZ08 whole entry, looked up): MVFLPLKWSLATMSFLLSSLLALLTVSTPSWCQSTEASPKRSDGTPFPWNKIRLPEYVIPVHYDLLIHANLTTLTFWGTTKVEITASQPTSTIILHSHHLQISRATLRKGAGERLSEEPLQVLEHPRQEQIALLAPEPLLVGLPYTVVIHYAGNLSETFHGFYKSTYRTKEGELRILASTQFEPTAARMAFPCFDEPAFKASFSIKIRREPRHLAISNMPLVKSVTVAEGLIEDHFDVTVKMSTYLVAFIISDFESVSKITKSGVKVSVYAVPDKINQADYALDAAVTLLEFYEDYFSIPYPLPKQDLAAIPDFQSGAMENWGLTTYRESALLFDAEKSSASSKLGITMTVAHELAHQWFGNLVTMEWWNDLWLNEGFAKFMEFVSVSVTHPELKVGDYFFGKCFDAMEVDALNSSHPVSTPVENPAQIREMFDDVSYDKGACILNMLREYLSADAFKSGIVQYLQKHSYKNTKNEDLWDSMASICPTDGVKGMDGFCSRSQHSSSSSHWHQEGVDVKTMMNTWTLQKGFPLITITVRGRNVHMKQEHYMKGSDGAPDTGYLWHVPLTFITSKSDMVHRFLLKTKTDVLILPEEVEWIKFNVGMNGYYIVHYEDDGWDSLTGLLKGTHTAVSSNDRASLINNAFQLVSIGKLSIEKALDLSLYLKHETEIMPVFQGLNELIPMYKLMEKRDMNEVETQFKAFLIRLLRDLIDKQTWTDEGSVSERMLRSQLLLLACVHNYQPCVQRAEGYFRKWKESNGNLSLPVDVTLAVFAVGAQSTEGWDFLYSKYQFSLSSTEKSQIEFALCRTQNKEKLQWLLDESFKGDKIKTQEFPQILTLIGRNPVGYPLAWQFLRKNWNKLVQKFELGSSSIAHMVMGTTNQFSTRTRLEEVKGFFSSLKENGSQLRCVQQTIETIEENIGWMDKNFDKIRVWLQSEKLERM
# GSIS activator: GLuc luminescence reporter in INS-1E cells, primary screen for activators of glucose-dependent secretion of insulin. actives 0.61% (n = 370,000). INS-1E GLuc reporter insulin secretion, 2-3 h. activation, % at 16.6 µM. AID 743287;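 active = lowest replicate activation of at least 40%, so every replicate reaches that level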;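 note: 0% = median of neutral control wells and 100% = median of IBMX positive control wells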
# DENV2 CPE: DENV2-induced cell death inhibition; DENV2-infected cells, cytopathic effect rescue, plate reader; CPE inhibition, % at 9.99 µM; actives 1.7% (n = 350,000); AID 651640; in the data active = CPE inhibition above about 20%, passing the limit was not always enough; inconclusive = no clear call, values can overlap the other calls; tested in BHK-21 cells;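 note: 0% = median of neutral control wells and 100% = median of positive control wells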
# PGC1a acetyl inh: PGC1a acetylation modulation, inhibitor mode; U2OS PGC1a acetylation, AlphaScreen anti-acetyl-lysine; with virally co-expressed GCN5 acetyltransferase; inhibition, % at 15.6 µM; actives 0.17% (n = 350,000);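 active = every replicate shows inhibition of at least 40%; inconclusive = mean inhibition at least 40% but some replicate below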;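 note: 0% = neutral control wells and 100% = positive control wells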
# The depositor's hits bear a star; u = inconclusive; x = not tested or not shown; + = active, no number. A selection: hits, their analogues and other compounds. The true share with any hit is near 3.2%.
SMILES,rRNA inh HTS,CaV13 ICDI inh,ERAP1 inh,GSIS activator,DENV2 CPE,PGC1a acetyl inh
COc1ccccc1-c1c(C)nn2c(N3CCN(Cc4ccccc4)CC3)cc(C)nc12,-12.3,-5.7,8.6,x,54.8*,-4.1
O=C(Nc1cc(F)ccc1F)N1CCCCN2[C@H](C1)[C@H](c1ccc(-c3ccccc3)cc1)[C@@H]2CO,-5.0,x,-1.4,-5.9,36.3*,1.5
C=CCn1c(-c2csc(-c3ccccc3)n2)n[nH]c1=S,x,-5.7,x,-1.6,x,6.7
CCCN(C)C[C@@H]1OCCCC[C@H](C)Oc2ccc(N(C)C)cc2C(=O)N([C@H](C)CO)C[C@@H]1C,-1.5,x,-5.4,-0.2,68.9*,-10.9
COc1ccccc1-c1cnc2c(c1)C(=O)N([C@@H](C)CO)C[C@H](C)[C@H](CN(C)Cc1ccncc1)O2,-3.2,x,0.5,2.0,-0.5,0.0
C#CC[N+](C)(C)CCCCCCCCCCCC,x,-5.7,10.4,x,1.4,x
O=C(c1ccc2c(c1)OCO2)N1CCc2ccccc2C1,x,-5.1,x,81.2*,x,13.6
C[C@@H]1CN([C@H](C)CO)C(=O)c2cccc(NC(=O)c3ccncc3)c2O[C@@H]1CN(C)S(=O)(=O)c1cccs1,6.6,x,-0.3,-0.7,26.5*,-3.9
FC(F)(F)c1cccc(NC(=S)Nc2ccc(Cl)c(Cl)c2)c1,-49.2*,-10.1,0.3,-36.1,0.9,9.3
CCCCCc1ccc(-c2ccc(OC)cc2)nc1,-24.5*,-3.3,7.7,7.8,-2.4,x
C[C@H](CO)N1C[C@H](C)[C@@H](CN(C)C(=O)NC2CCCC2)Oc2ncc(Br)cc2C1=O,8.7,x,1.0,6.6,14.1,-3.6
COc1ccc(NC(=O)N(C)C[C@@H]2Oc3ccc(NS(=O)(=O)c4c(C)noc4C)cc3CC(=O)N([C@H](C)CO)C[C@H]2C)cc1,7.2,x,2.4,17.4,3.7,-7.5
C/C=C/c1cnc2c(c1)C(=O)N([C@@H](C)CO)C[C@H](C)[C@H](CN(C)S(=O)(=O)c1ccccc1F)O2,5.4,x,-0.6,11.7,-4.0,-0.3
O=C1c2cccnc2C(Nc2cccc(F)c2)N1Cc1ccco1 (stereo not given),4.3,-4.1,-0.6,70.5*,19.8,0.3
Nc1ccc2nc(-c3ccccc3)cnc2c1,-0.2,+,0.2,7.0,2.5,-6.1
COc1ccc(NC(=O)Nc2cccc3c2O[C@H](CN(C)Cc2ccc(C(F)(F)F)cc2)[C@@H](C)CN([C@H](C)CO)C3=O)cc1,2.2,x,-0.3,-14.4,22.4*,0.5
CN1CCCCN2[C@@H](CO)[C@@H](c3ccc(/C=C/c4ccccc4)cc3)[C@@H]2C1,0.6,x,2.1,-17.4,-34.0,-25.1
CCCCc1nc2cc(C(=O)NCc3cn(C)nc3C)ccc2o1,-4.8,-6.8,-2.3,-0.6,47.3*,10.4
N#Cc1ccc(-c2ccc([C@H]3[C@H](CO)N4CCCCN(S(=O)(=O)c5ccccc5)C[C@@H]34)cc2)cc1,-22.6,x,0.6,-23.8,34.3*,2.2
COC(=O)c1cn(CCOc2ccc(C)cc2)c2ccccc12,x,-5.6,x,x,x,-15.4
Cn1ccsc1=NC(=O)c1ccc([N+](=O)[O-])o1,-58.5,-2.7,-3.0,9.9,-6.0,x
O=C(NCCc1ccccc1)[C@H]1[C@H](CO)[C@H]2Cn3c(cccc3=O)[C@H]2N1Cc1cccnc1,0.4,x,1.9,-1.9,u,x
C=C(C)n1c(=O)n(Cc2ccc(C)cc2)c2ccccc21,-15.2,-3.2,0.6,-4.2,-5.3,-2.4
C[C@H](CO)N1C[C@H](C)[C@@H](CN(C)Cc2ccc3c(c2)OCO3)OCCCC[C@H](C)Oc2ccc(NS(=O)(=O)c3cccs3)cc2C1=O,-0.1,x,x,2.4,-6.1,2.6
C/C=C/c1ccc2c(c1)O[C@@H](CN(C)Cc1cccnc1)[C@@H](C)CN([C@@H](C)CO)S2(=O)=O,-2.6,x,1.7,-2.9,6.5,3.4
